# Experimental data taken from PubChem BioAssay (NCI).
# Compounds without any hit were thinned out: in the full panel of roughly 83,000, 20% have a hit.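 How to read the values: 0–100, growth inhibition (40 = 60% inhibited); 0, no net growth; -100 to 0, cell death (-40 = 40% of starting cells died; -100 = all dead).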 Values without a mark were called inactive. The source made the active and inactive calls. Rule for the calls: active = growth percent below 10; inactive = the rest.
# Columns and labels:
# Assay in all cases: NCI-60 one-dose screen, 48 h (100 = growth as untreated, 0 = no growth, -100 = all killed)
# Conditions in all cases: 10 µM unless noted
# [1] = system: NCI-H23 lung
# [2] = system: NCI-H226 lung
# [3] = system: NCI-H322M lung
# [4] = system: HOP-62 NSCLC
# [5] = system: NCI-H460 lung
# [6] = system: HOP-92 NSCLC
# [7] = system: NCI-H522 lung
# [8] = system: A549/ATCC NSCLC
# [9] = system: 786-0 renal
# [10] = system: COLO 205 colon
# [11] = system: DU-145 prostate
# [12] = system: K-562 leukemia
# [13] = system: MALME-3M melanoma
# [14] = system: MDA-MB-231 breast
# [15] = system: RXF 393 renal
# [16] = system: SF-268 CNS
# [17] = system: SF-295 CNS
# [18] = system: SF-539 CNS
# [19] = system: UACC-257 melanoma
# [20] = system: M14 melanoma
SMILES,growth [1],growth [2],growth [3],growth [4],growth [5],growth [6],growth [7],growth [8],growth [9],growth [10],growth [11],growth [12],growth [13],growth [14],growth [15],growth [16],growth [17],growth [18],growth [19],growth [20]
CCCCC[C@H]1C/C=C2/C(=O)C=C[C@@H]2C/C=C\CCCC(=O)O[C@@H](CCCCC)C/C=C2/C(=O)C=C[C@@H]2C/C=C\CCCC(=O)O1,-72.7% (active),-61.2% (active),-85.7% (active),-74.4% (active),-54.7% (active),-68.8% (active),-81.7% (active),-43.5% (active),-86.8% (active),-81.7% (active),-93.1% (active),-45.3% (active),-78.4% (active),-50.1% (active),-92.4% (active),-78.7% (active),-45% (active),-89.5% (active),-61.7% (active),-82.8% (active)
COc1ccc(-c2c(-c3nc4ccc(N5CCOCC5)cc4[nH]3)[nH]c(C)c2C(C)=O)cc1,52.6%,49.7%,43.6%,30.6%,57.8%,49.5%,37.8%,48.4%,45.3%,15.9%,74.6%,35.1%,36.4%,37.5%,44.8%,70.3%,35.7%,36.9%,44.7%,35.6%
C=C(C)[C@@H]1CC[C@]2(C(=O)NNC(=O)c3cccnc3)CC[C@]3(C)[C@H](CC[C@@H]4[C@@]5(C)CCCNC(C)(C)[C@@H]5CC[C@]43C)[C@@H]12,84.4%,83.2%,101%,84.9%,95.9%,50.5%,99.4%,71.6%,94.8%,20.6%,91.3%,1.18% (active),66.6%,87%,79.7%,87%,90.3%,81.3%,61.9%,63.8%
CCCCC[C@H]1CC=C2C(=O)C(Cl)=C[C@@H]2CC=CCCCC(=O)O[C@@H](CCCCC)CC=C2C(=O)C(Cl)=C[C@@H]2CC=CCCCC(=O)O[C@@H](CCCCC)CC=C2C(=O)C(Cl)=C[C@@H]2CC=CCCCC(=O)O1,58.4% [8 µM],115% [8 µM],96.2% [8 µM],89.8% [8 µM],91% [8 µM],130% [8 µM],25.1% [8 µM],90.6% [8 µM],103% [8 µM],70.8% [8 µM],59.9% [8 µM],27.7% [8 µM],105% [8 µM],53.1% [8 µM],79.2% [8 µM],73.1% [8 µM],106% [8 µM],88% [8 µM],76.3% [8 µM],48.2% [8 µM]
NC(N)=N/N=C/c1ccc(-c2ccc(-c3ccc(Cl)cn3)s2)cc1,101%,88.6%,96.7%,93.8%,88.1%,58.3%,97.6%,71.4%,63.8%,28.7%,94.4%,1.08% (active),101%,76.8%,59.2%,88.2%,102%,85.9%,109%,94.7%
Cn1nc(-c2ccccc2)c2c(-c3ccccc3)onc2c1=O,48%,62.1%,55.4%,31%,28.3%,43.9%,10.6%,35.4%,49.7%,15.2%,34.6%,13%,62.9%,52%,23.8%,47%,27.3%,2.75% (active),49.2%,42.3%
O=C1CN(c2ccccc2)C(=O)C1C(=O)Nc1ccc(Cl)c(Cl)c1 (stereo not given),31.2% [100 µM],41.6% [100 µM],19.6% [100 µM],9.46% [100 µM] (active),-2.82% [100 µM] (active),10.6% [100 µM],8.5% [100 µM] (active),16.2% [100 µM],0.0265% [100 µM] (active),-23.1% [100 µM] (active),38.9% [100 µM],20.1% [100 µM],-11.7% [100 µM] (active),27.2% [100 µM],34.7% [100 µM],31.2% [100 µM],0.977% [100 µM] (active),-9.88% [100 µM] (active),16.2% [100 µM],28.8% [100 µM]
CC(=O)n1c(/C(C#N)=C/c2ccc(N(C)C)cc2)cc2ccccc21,40.5%,61.1%,53.3%,31.3%,15%,70.9%,23.1%,48.8%,41.3%,16.5%,35.8%,15%,57%,44.7%,24.6%,56.9%,7.39% (active),17.1%,68.6%,26.8%
COc1ccc2c(c1)C(Br)=C(CCO)C2c1ccccc1 (stereo not given),95%,100%,15.8%,22.1%,9.69% (active),35.5%,96.8%,25.1%,85.4%,48.2%,-10.3% (active),122%,90.6%,56.3%,20%,84.3%,1.56% (active),63.7%,77.6%,89%
C[C@@H](Oc1ccc(C(=O)NS(=O)(=O)C(C)(C)C)cc1C(F)(F)F)c1ccc(Oc2ccccc2)cn1,61.2%,72.7%,54.3%,52.2%,45.7%,63.7%,24.5%,74.8%,37.5%,48.7%,79.6%,19.9%,44.4%,68.9%,-12.5% (active),54.3%,22.2%,29.8%,51.5%,22.8%
CC1=NN(c2ccc(S(=O)(=O)O)cc2Cl)C(=O)C1,92.5%,101%,112%,90%,103%,91.7%,97.4%,99.7%,97.6%,112%,162%,115%,129%,102%,108%,127%,105%,92.9%,110%,96.1%
N=C(N)c1ccc(-c2ccc(-c3cc(F)cc(F)c3)o2)nc1,87.8%,86.6%,96.4%,78.4%,99.4%,59%,99.1%,94.8%,95.6%,63.4%,104%,15.9%,97.3%,78.3%,75.2%,90.8%,95.9%,88.4%,115%,94.7%
CN1CCN(c2nc(-c3csc(-c4cccs4)n3)cc3ccccc23)CC1,79.1%,94.5%,81%,68.3%,-25.6% (active),23%,70.7%,47.9%,48.1%,-51.1% (active),55.8%,-35.9% (active),70.4%,41.6%,40.3%,49.6%,83%,86.7%,21.6%,-44.9% (active)
CCSc1ncnc2c1ncn2C1OC(CO)C(O)C1O (stereo not given),24.6%,62.9%,42.6%,21.1%,14.9%,33%,19.5%,14.6%,24.1%,20.8%,22.7%,15.9%,53.5%,64.4%,36.7%,19.4%,31.4%,25.3%,59.6%,29.6%
COc1ccc2c(c1)c(-c1nc(-c3cn(C)c4ncccc34)cs1)cn2CCCN1CCCCC1,79.4%,67.1%,80.3%,74.9%,-40.4% (active),48.7%,87.7%,25.2%,-31.3% (active),-65.8% (active),42.9%,-48.4% (active),81.1%,44.2%,65%,76.6%,91.6%,43.9%,96%,-85.2% (active)
